PubChem BioAssay AID463173 (ICCB-Longwood Screening Facility, Harvard Medical School, 2010)
The campaign covered roughly 52,000 compounds. About 1,700 (3.3%) were called active. This is one part of a sample in which actives are shown more often than they occur. No stated cut-off is given here; in the data, active means survival mostly below about 52% (no sharp cut-off); inactive means mostly above about 56%.

tested on: Wild type; experiment: S. aureus survival, RN4220 and DeltatarO strains – OD600, teichoic acid synthesis inhibitors, primary screen (AID 463173); details: S. aureus RN4220 wild type/DeltatarO growth, OD600, 18 h, hits give low values, screened at 18.75 µg/mL (by protocol)

Row | Structure (SMILES) | survival
1 | CCOc1ccccc1CNS(=O)(=O)c1ccc2[nH]c(=O)ccc2c1 | 71% (inactive)
2 | Cc1ccc(C)c(CSc2nnc3[nH]c(=O)cc(-c4ccccc4)n23)c1 | 86% (inactive)
3 | CCOc1cccc(C2c3c(-c4cc(C)ccc4O)n[nH]c3C(=O)N2Cc2ccco2)c1 (stereo not drawn) | 27% (inactive)
4 | COc1cc(C(=O)Nc2c(C(=O)Nc3ccccc3F)oc3ccccc23)cc(OC)c1OC | 68% (inactive)
5 | Cc1ccc(O)c(C2=Nc3ccccc3N=C(c3cccc(F)c3)C2)c1 | 139% (inactive)
6 | Cc1ccc(CNC(=O)c2ccc3c(c2)CCN3S(=O)(=O)c2ccccc2)cc1 | 84% (inactive)
7 | COc1ccccc1Cn1cc(C(=O)c2ccc(C)cc2)c(=O)c2cc3c(cc21)OCCO3 | 83% (inactive)
8 | Cc1nc2nc(SCC(=O)NCCc3ccccc3)nn2c(C)c1Cc1c(F)cccc1Cl | 65% (inactive)
9 | COC(=O)c1ccccc1NC(=O)COC(=O)c1ccco1 | 108% (inactive)
10 | CCn1ccc2c(OCC(=O)Nc3ccccc3C)cccc2c1=O | 0% (active)
11 | COc1ccccc1CNC(=O)CSc1ncc2c(n1)-c1cc(Cl)ccc1N(Cc1ccccc1)S2(=O)=O | 73% (inactive)
12 | CCOc1ccc(C(=O)NCCc2sc(-c3ccc(C)cc3)nc2C)cc1 | -3% (active)
13 | CC1(C)C(=O)NC(=O)N1CN1C(=O)NC(=O)C1(C)C | 111% (inactive)
14 | CCOc1ccc(NC(=O)Cn2nc(Cc3ccncc3)c3ccccc3c2=O)cc1 | 108% (inactive)
15 | COc1cc(-c2ccno2)ccc1S(=O)(=O)N1CCN(c2cccc(Cl)c2)CC1 | -3% (active)
16 | Cc1cc(C)cc(NC(=O)Cn2c(-c3cncs3)nc3ccccc32)c1 | 63% (inactive)
17 | OCc1cnc(SCc2ccc(F)cc2)n1Cc1ccc(F)cc1 | 85% (inactive)
18 | Cc1c(Cl)ccc2sc(N3CCN(C(=O)CCS(=O)(=O)c4ccc(F)cc4)CC3)nc12 | -3% (active)
19 | O=c1n(Cc2cccc(F)c2)c2ccccc2c2nc(-c3ccccc3)nn12 | 34% (inactive)
20 | CCOc1ccc(CNC(=O)c2cc3c(=O)n(Cc4cccs4)ccc3nc2C)cc1 | 118% (inactive)
21 | CCOc1ccc(N(CC)S(=O)(=O)N2CCCC(C(=O)Nc3cc(Cl)ccc3C)C2)cc1 (stereo not drawn) | 79% (inactive)
22 | N#Cc1cccc(NC(=O)C2CCN(c3cnccn3)CC2)c1 | 105% (inactive)
23 | CCOc1ccc(CNC(=O)CS(=O)(=O)c2cccc3nsnc23)cc1 | 126% (inactive)
24 | Cc1cccc(Cn2nc(C)n3c(cc4cc(C)ccc43)c2=O)c1 | 79% (inactive)

Row | Structure (SMILES) | survival
25 | CCc1ccc(NC(=O)Cn2c(=O)n(CCCCC(=O)NCc3ccccc3Cl)c(=O)c3ccccc32)cc1 | 90% (inactive)
26 | CCCCC(=O)Oc1ccc2oc(-c3ccc(OC)cc3)cc(=O)c2c1 | 69% (inactive)
27 | Cn1ncc(Cl)c1C(=O)O | 95% (inactive)
28 | COc1ccc(CCC(=O)NCc2ccc3c(c2)CCN3C(=O)c2cccc(C)c2)cc1 | 67% (inactive)
29 | COc1ccc(NCc2nnc3n2CCCCC3)c(OC)c1 | 73% (inactive)
30 | Cc1ccc(C)c(C(=O)CSc2nc(-c3ccccc3)nc3c2CCCC3)c1 | 6% (active)
31 | CC(C)(C)NC(=O)CSc1nc(-c2ccc(F)cc2)cc(C(F)(F)F)n1 | 78% (inactive)
32 | O=C(c1cccs1)N1CCCn2c1nc1ccccc12 | 106% (inactive)
33 | CC(=O)c1ccc(C(=O)N(Cc2cccnc2)c2nc3c(C)c(C)ccc3s2)cc1 | -3% (active)
34 | COc1ccc(Cn2c(=O)sc3ccccc32)cc1 | 111% (inactive)
35 | CC(Sc1nc(-c2ccccc2)cc(C(F)(F)F)n1)C(=O)N1CCCC1 (stereo not drawn) | 105% (inactive)
36 | COc1ccc(C(=O)Nc2nc3c(s2)CCc2cc(OC)ccc2-3)cc1 | 41% (inactive)
37 | Cc1cc2ccccc2n1-c1ccc(C(=O)N2CCC(C(=O)NCc3ccccc3Cl)CC2)s1 | 60% (inactive)
38 | CCc1ccc2ncc(C(=O)c3ccc(C)c(C)c3)c(N3CCC(C(N)=O)CC3)c2c1 | 102% (inactive)
39 | CCN(c1ccccc1)S(=O)(=O)c1ccc(-c2cc(C)no2)s1 | 159% (inactive)
40 | O=C(CCc1cn(Cc2ccccc2F)c2ccccc12)NCc1ccc(Cl)cc1 | 81% (inactive)
41 | O=C(C1CCCCC1)N(Cc1cccnc1)c1nc2ccc(Cl)cc2s1 | 72% (inactive)
42 | CC1CCCN(c2c(S(=O)(=O)c3ccccc3)cnc3ccc(Cl)cc23)C1 (stereo not drawn) | 121% (inactive)
43 | CCOC(=O)c1sc2sc(C(=O)OCC)c(CN(CC)CC)c2c1CN(CC)CC | 94% (inactive)
44 | Cc1ccc(N2CC(NC(=O)Cc3cccs3)CC2=O)cc1C (stereo not drawn) | 19% (inactive)
45 | O=C(c1cccn1-c1nnc(N2CCCC2)s1)N1CCN(c2ccccc2)CC1 | 19% (inactive)
46 | CCc1ccc(N2C(=O)C3C4CCCC4=C4CCCC4C3C2=O)cc1 (stereo not drawn) | 116% (inactive)
47 | CC(Oc1ccccc1)C(=O)Nc1ccc(C(=O)OCc2cc(=O)n3ccsc3n2)cc1 (stereo not drawn) | 72% (inactive)
48 | CCN(C(=O)c1sc2cc(OC)ccc2c1Cl)c1ccccc1 | -9% (active)

Row | Structure (SMILES) | survival
49 | COc1ccccc1NC(=O)c1oc2ccccc2c1NC(=O)c1c(F)cccc1F | 60% (inactive)
50 | CCC(C)NC(=O)C1CCN(C(=O)c2ccc(-n3ccc4ccccc43)s2)CC1 (stereo not drawn) | 55% (inactive)
51 | Oc1c(C(c2ccc(F)cc2)N2CCN(Cc3ccccc3)CC2)sc2nc(-c3ccco3)nn12 (stereo not drawn) | 89% (inactive)
52 | CCN(c1ccc(OC)cc1)S(=O)(=O)c1ccc2[nH]c(=O)ccc2c1 | 72% (inactive)
53 | O=C(NCCCN1CCN(c2ccccc2F)CC1)c1cc2c(s1)-c1ccccc1OC2 | 11% (active)
54 | Clc1ccc(CCNC(c2cccc(Cl)c2)c2nnc(-c3ccccc3)o2)cc1 (stereo not drawn) | 5% (active)
55 | Cc1ccc(CNC(=O)CCc2c(C)c3ccc(O)c(C)c3oc2=O)cc1 | 87% (inactive)
56 | COc1cccc(/C=C(\C#N)c2nc3ccc(C)cc3[nH]2)c1 | 53% (inactive)
57 | O=C(CSc1c2c(nc3cc(Cl)ccc13)CCCC2)N1CCN(c2ccccc2)CC1 | 44% (inactive)
58 | CN(C)c1ccc(C(=O)Nc2c(C(=O)NC(C)(C)C)oc3ccccc23)cc1 | 65% (inactive)
59 | CCCC(C)C(=O)Nc1nnc(C(F)(F)F)s1 (stereo not drawn) | 100% (inactive)
60 | Oc1c(C(c2ccccc2)N2CCCC2)sc2nc(-c3ccco3)nn12 (stereo not drawn) | -3% (active)
61 | CCCCCN1C(C(=O)c2ccccc2)=C(NC(C)=O)c2ccccc2S1(=O)=O | 60% (inactive)
62 | O=C(NCc1ccccc1Cl)c1cc2c(s1)-c1ccccc1SC2 | 74% (inactive)
63 | Cc1ccc(CNc2nc3ccccc3c3nc(-c4cccc(C)c4)nn23)cc1 | 26% (inactive)
64 | CCOC(=O)Cn1cnc2c(cnn2-c2ccc(C)c(C)c2)c1=O | 72% (inactive)
65 | CCOC(=O)c1ccc(CSc2nnc3cc(C)c4ccccc4n23)cc1 | 108% (inactive)
66 | Cc1ccc(Cn2nnc3sc4c(c3c2=O)CCC(C)C4)cc1 (stereo not drawn) | 60% (inactive)
67 | CCCCN1CC(c2nc3ccccc3n2CCCCOc2cc(C)ccc2C)CC1=O (stereo not drawn) | -6% (active)
68 | CCn1c(C(=O)Nc2ccccc2C(=O)OC)cc2sc(Cl)cc21 | 43% (inactive)
69 | O=C(Nc1ccccc1C(F)(F)F)C1CCN(c2nnc(-n3cccc3)s2)CC1 | 113% (inactive)
70 | CCCCNC(=O)C1CCN(S(=O)(=O)CCC)CC1 | 83% (inactive)
71 | COc1ccc(Cl)cc1NC(=O)COC(=O)CC(C)(C)CC1=NS(=O)(=O)c2ccccc2N1 | 81% (inactive)
72 | CCn1c(Cc2ccccc2)nnc1SCC(=O)N(C)C1CCCCC1 | 108% (inactive)

Row | Structure (SMILES) | survival
73 | Cc1ccc(Cl)cc1NC(=O)CN1C(=O)C(C)(C)c2cc(S(=O)(=O)N3CCCCC3)ccc21 | 1% (active)
74 | CCOc1ccc(/C=C/C(=O)Nc2sc3c(c2C(=O)OC)C(C(=O)OC)CC3)cc1 (stereo not drawn) | 75% (inactive)
75 | O=C(Nc1ccc(Br)cc1)c1ccc(F)c(S(=O)(=O)NC2CCCCCC2)c1 | 56% (inactive)
76 | Cc1ccc(-c2nc(CCNC(=O)C(=O)Nc3ccc(C)cc3C)cs2)cc1 | 53% (inactive)
77 | O=C(CSc1nc(-c2cccs2)cc(C(F)(F)F)n1)Nc1ccccc1Cl | 99% (inactive)
78 | CCc1cccc2c(-c3ccccc3)nc(SCC(=O)Nc3ccccc3)nc12 | 88% (inactive)
79 | Nc1c(C(=O)c2ccc(F)cc2)sc(Nc2ccccc2F)c1S(=O)(=O)c1ccc(Br)cc1 | 74% (inactive)
80 | CCOc1cc(C(=O)N(Cc2nc(-c3ccc(C)cc3)no2)C(C)C)cc(OCC)c1OCC | 15% (active)
81 | Cc1ccc(NC(=O)Cn2cc3c(n2)CCCC3)c(Cl)c1 | 93% (inactive)
82 | COC(=O)c1ccc(C2c3c(-c4ccc(Br)cc4)n[nH]c3C(=O)N2c2ccc(Cl)cc2)cc1 (stereo not drawn) | 75% (inactive)
83 | CCOc1ccc(C(=O)CSc2nnc3cc(C)c4ccccc4n23)cc1 | 85% (inactive)
84 | O=c1c2sc3ccccc3c2n(Cc2ccccc2F)c(=O)n1CCc1ccccc1 | 86% (inactive)
85 | COc1ccc(CNC(=O)CCn2nc(C)c3c(C)n(-c4ccccc4)nc3c2=O)cc1OC | -2% (active)
86 | COC(=O)c1ccc(Cl)cc1NC(=O)N(Cc1ccc(C)o1)C1CCN(C(C)=O)CC1 | 76% (inactive)
87 | CCSC(=C(C#N)C#N)c1cc2c([nH]1)CCCC2 | 116% (inactive)
88 | CCOc1ccc(CNC(=O)CCn2nc(C)c3c(C)n(-c4ccccc4)nc3c2=O)cc1 | 129% (inactive)
89 | CCc1cccc(NC(c2ccccc2)c2nnc(-c3ccccc3F)o2)c1 (stereo not drawn) | 1% (active)
90 | Cc1ccc(NC(=O)c2ccc(Br)cc2)c(C(=O)c2ccccc2)c1 | -2% (active)
91 | CCCNC(=O)Cn1nc(-c2ccc(C)cc2)c2cnc3ccc(CC)cc3c21 | 10% (active)
92 | COc1ccc(S(=O)(=O)c2cnc3ccc(Cl)cc3c2N2CCCCC2C)cc1 (stereo not drawn) | 23% (inactive)
93 | CCOC(=O)CC(=O)CSc1nc2ccccc2c(=O)n1CCc1ccc(S(N)(=O)=O)cc1 | 71% (inactive)
